Measurements from the supplement of paper PMC11219838.
Unmarked numbers belong to inactive results.

Tested on: Caenorhabditis elegans L1 (N2)
Test: survival and reproduction score of C. elegans L1 (0: 0-10 living worms, 1: 11-20, 2: 21-50, 3: >50, 4: overgrown) (score 0-4); higher = more worms, less nematicidal, active = 1 or less; extreme values may be limits of the assay
Conditions: 60 µM; 6 days; temperature: 20 °C
How it was run: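 Worm survival and reproduction were recorded as an ordinal score of living worms per well, read under a dissection microscope. Each 96-well well held about 20 synchronized C. elegans N2 L1s with E. coli HB101 in liquid NGM and compound at 60 µM final (0.6% v/v DMSO), sealed and shaken at 200 rpm, 20 °C, for 6 days. Scores ranged from 0 (0–10 worms) to 4 (overgrown, starved) and were the mean of two biological replicates.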

SMILES | survival and reproduction score
Clc1cc(Cl)c(OCc2nc(-c3ccncc3)no2)cc1Cl | 4
COc1ccc(-c2nnc(SCC(=O)Nc3cccc(Cl)c3Cl)o2)cc1 | 4
Brc1ccc(-c2nnc(-c3cccs3)o2)o1 | 0 (active)
Cc1ccc(Cl)cc1NC(=O)CSc1nnc(-c2ccncc2)o1 | 4
COc1ccc(OC(C)c2nc(-c3ccccn3)no2)cc1 (stereo not drawn) | 4
Cc1cccc(OCc2nc(-c3ccccc3Cl)no2)c1 | 4
Clc1ccc(SCc2nc(-c3ccccc3)no2)cc1 | 0 (active)
COc1ccccc1OCc1nc(-c2ccc(Cl)cc2)no1 | 4
Cc1ccc(-c2noc(COc3ccc(Br)cc3)n2)cc1 | 4
CCNC(=O)c1ccccc1-c1nc(-c2ccccc2)no1 | 4
CCOc1ccc(NC(=O)CSc2nnc(-c3ccccc3Cl)o2)cc1 | 4
O=C(CSc1nnc(-c2cccc(F)c2)o1)Nc1ccccc1C(=O)c1ccccc1 | 4
Cc1ccc(CSc2nnc(-c3ccco3)o2)cc1 | 0 (active)
Clc1ccc(-c2noc(COc3ccccc3Cl)n2)cc1 | 4
CC(C)c1ccc(OCc2nc(-c3ccccn3)no2)cc1 | 4
CC(C)Oc1cccc(-c2nc(-c3ccccn3)no2)c1 | 4
Brc1ccc(CSc2nnc(-c3ccncc3)o2)cc1 | 4
c1ccc(-c2noc(C3COc4ccccc4O3)n2)cc1 (stereo not drawn) | 0 (active)
Clc1ccc(SCc2nc(-c3ccccn3)no2)cc1 | 0.5 (active)

SMILES | survival and reproduction score
N#Cc1ccccc1CSc1nnc(-c2ccco2)o1 | 4
Cc1ccccc1CSc1nnc(-c2ccccc2)o1 | 4
COc1ccc(CC(=O)Nc2ccc(-c3noc(-c4ccc(F)cc4)n3)cc2)cc1 | 4
Ic1ccc(-c2nc(-c3cccnc3)no2)cc1 | 0 (active)
CCOc1ccccc1-c1nc(-c2ccc(NC(=O)c3ccncc3)cc2)no1 | 4
Clc1ccc(CSc2nnc(-c3ccc(Cl)cc3)o2)cc1 | 4
CCc1cccc(CC)c1NC(=O)CSc1nnc(-c2ccccc2OC)o1 | 4
O=C(c1ccccc1-c1nc(-c2ccccc2Cl)no1)N1CCCCC1 | 4
Brc1ccc(-c2noc(-c3ccco3)n2)cc1 | 0 (active)
COc1ccc(-c2nnc(SCC(=O)Nc3ccc(C)cc3Br)o2)cc1 | 4
O=C(CSc1nnc(-c2ccc(Cl)cc2Cl)o1)N1CCCCC1 | 4
O=C(CSc1nnc(-c2ccc(Br)cc2)o1)OCc1ccccc1 | 4
COc1ccc(Cl)cc1-c1nc(-c2ccccc2C)no1 | 4
COc1ccc(-c2noc(-c3ccc(Cl)cc3Cl)n2)cc1 | 4
CC(Sc1nnc(-c2cccnc2)o1)C(=O)c1ccccc1 (stereo not drawn) | 4
COc1ccccc1-c1nc(-c2ccccc2)no1 | 4
CCc1ccc(C(=O)Nc2ccccc2-c2nc(-c3cccnc3)no2)cc1 | 4
CC(C)Oc1ccc(-c2nc(-c3cccnc3)no2)cc1 | 0 (active)
CC(=O)Nc1ccc(NC(=O)c2ccccc2-c2nc(-c3cccc(C)c3)no2)cc1 | 4
